For 19 molecules, z-score results are on record in PubChem BioAssay.

A number with no mark means an inactive call.

The assay is described as follows: growth modulation of vineyard yeast isolate – strain RM11-1a, OD600, basal, 24 h, primary screen (AID 1177).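 Further: cultures grown under basal conditions with no added stressor; test concentration not given here.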 Particulars: S. cerevisiae RM11-1a growth, OD600, 24 h; higher = more signal, called active from +8 up or from −8 down.
On to `CC1=C([C@H](O)CCc2ccccc2)[C@H](CO)n2c(=O)n(-c3ccccc3)c(=O)n2C1`, for which the z-score was -1.97.

As for `O=C1O[C@H](Cc2ccccc2)[C@@H]2[C@H]3C=CCCC=C3CN2[C@H]1Cc1ccc(O)cc1`, the z-score is -0.0533.

On to `CN(C)c1ccc(C(O)C2C=CC3C(=O)N(Cc4ccccc4)C(=O)C3N2n2cnnc2)cc1` (centres undefined), for which the z-score was -0.794.

As for `COC(=O)[C@@]1(Cc2ccc(F)cc2)[C@H]2c3cc(C(=O)N(C)C)n(CCc4ccc(O)c(O)c4)c3C[C@H]2CN1C(=O)c1ccccc1`, the z-score was 0.232.

Turning to `CCCC[C@H]1C[C@@H]1[C@@H]1N(C(C)=O)[C@H](c2cccc(OC)c2)CC12CC2`, the z-score is 0.52.

`CC(=O)OCC1C2CC[C@H]3C(OCc4ccc(F)cc4C(F)(F)F)OC[C@]4(C)[C@H]3C2=C(CN4C(=O)OC(C)(C)C)[C@H](C)C1COC(C)=O` (some centres undefined): the z-score is 1.93.

With `COc1ccccc1CN1C(=O)c2ccccc2[C@](Cc2ccccc2I)(C(=O)NCC(C)C)[C@@H]1c1ccc(CO)cc1`, the z-score was -0.337.

With `C[N+](C)(C)CCCC[C@@H]1NC(=O)[C@@H]2C[C@H](C(=O)NCc3ccc(F)cc3)[C@H](c3ccc(O)cc3)N2C1=O`, the z-score was 0.506.

In the case of `CN1C(=O)C2C(C1=O)C1C=C(CCCO)C2C(C2CC2)N1Cc1cccc(OC(F)(F)F)c1` (centres undefined), the z-score is 0.132.

For `COC(=O)[C@@]1(Cc2ccccc2)[C@H]2c3cc(C(=O)N(C)C)n(Cc4ccc(S(C)(=O)=O)cc4)c3C[C@H]2CN1C(=O)c1ccccc1`, the z-score is 0.879.

In the case of `O=C1c2ccccc2[C@@]2(Cc3ccccc3N(Cc3ccccc3)C2=O)[C@H](c2ccc(CO)cc2)N1Cc1ccccc1Cl`, the z-score is 0.0513.

As to `O=C1C[C@@](C(=O)NCc2ccccc2)(c2ccc([N+](=O)[O-])cc2)[C@@H](c2ccc(CO)cc2)N1C1CCCCC1`, the z-score is -1.02.

For the molecule `CC(C)c1nc2cc(Br)ccc2c(=O)o1`, the z-score was 0.0542.

With `CCOC(=O)C1=CCC(c2cc3ccccc3[nH]2)N(CCN2CC(C(=O)OCC)=CCC2c2cc3ccccc3[nH]2)C1` (centres undefined), the z-score is 0.614.

Regarding `O=C(NC1CC1)[C@@H]1c2ccccc2C(=O)N(CC23CC4CC(CC(C4)C2)C3)[C@H]1c1ccc(CO)cc1`, the z-score is 0.123.

Regarding `N#Cc1ccc(NN2C(C(O)C3CC=CCC3)C=CC3C(=O)N(c4ccccc4)C(=O)C32)cc1` (centres undefined), the z-score was 0.601.

Regarding `O=C(NCC(O)CO)C1N=C(c2ccc(OCCCO)cc2)N(c2ccccc2)O1` (centres undefined), the z-score was -0.406.

Consider `CCCC[C@H]1OB(O)C[C@H]2C1=C(COc1ccccc1)C[C@H]1C(=O)C=CC(=O)[C@H]12`, for which the z-score is -0.179.

For `COCCn1c(C(=O)N(C)C)cc2c1C[C@H]1CN(C(=O)c3ccccc3)[C@@](Cc3ccc(OC)cc3)(C(=O)OC)[C@@H]21`, the z-score is 1.03.
